# Experimental data taken from PubChem BioAssay.
# Target: Fibroblast growth factor 2 (Homo sapiens) (UniProt P09038)
# Assay: basic fibroblast growth factor binding to printed compounds – biochemical, small-molecule microarray, 635/667 nm fluorescence, primary screen (AID 1133)
# Conditions: FGF2, fluorescence 635/667, higher = more signal
# Fibroblast growth factor 2 (Homo sapiens), sequence (P09038 whole entry, looked up): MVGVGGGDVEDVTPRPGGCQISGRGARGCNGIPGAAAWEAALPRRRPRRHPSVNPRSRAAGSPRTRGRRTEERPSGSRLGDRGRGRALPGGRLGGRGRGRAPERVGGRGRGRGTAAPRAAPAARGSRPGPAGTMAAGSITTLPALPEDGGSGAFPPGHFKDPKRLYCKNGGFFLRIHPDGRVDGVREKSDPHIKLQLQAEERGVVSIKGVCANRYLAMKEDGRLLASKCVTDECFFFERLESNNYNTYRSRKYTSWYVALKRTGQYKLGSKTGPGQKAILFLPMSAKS
row,SMILES,composite z-score
1,Cc1ccc(S[C@]2(C(=O)NC3CC3)CC(=O)N(Cc3cc(C(F)(F)F)cc(C(F)(F)F)c3)[C@@H]2c2ccc(CO)cc2)cc1,0.411
2,O=C/C=C/c1ccccc1Cl,-0.517
3,COC(=O)[C@@]1(Cc2ccccc2N=[N+]=[N-])N=C(c2ccc(OCCCO)cc2)O[C@H]1c1ccccc1CN=[N+]=[N-],0.609
4,COC(=O)C(CC#Cc1ccc2c(c1)[C@]1(C(=O)N2)[C@H](C(=O)N2CCCCCCC2)[C@H]2C(=O)O[C@H](c3ccccc3)[C@H](c3ccccc3)N2[C@@H]1c1ccc(O)cc1)C(=O)OC,-1.1
5,C=CCC(OC(C)=O)[C@@H]1[C@@H](N(Cc2cccc3ccccc23)C(=O)c2ccc(C)cc2)c2cc(OCCCO)ccc2N1C(=O)c1ccc(-c2ccccc2)cc1 (stereo not given in full),0.26
6,CCOC(=O)C[C@H]1[C@H](OC(=O)c2ccccc2-c2ccccc2)[C@@H](NC(=O)C2CCCCC2)c2cc(OCCCO)ccc2N1C(=O)c1ccccc1,1.39
7,CC(C)CNC(=O)[C@@]1(C)c2ccccc2C(=O)N(Cc2ccc(OC(F)(F)F)cc2)[C@H]1c1ccc(CO)cc1,0.192
8,C=CC[C@]1(C(=O)O)N=C(c2ccc(OCCCO)cc2)O[C@H]1c1ccccc1,-0.503
9,O=C1OCC=C[C@H]2OC34C=CCN(Cc5ccccc5)C(=O)[C@H]3N(CCO)C(=O)[C@@H]4[C@@H]12 (stereo not given in full),-1.24
10,CO[C@@H]1COC(=O)CC=C[C@@H](C)[C@H](OC)COC(=O)CC=C[C@H]1C,1.34
11,CO[C@H]1COC(=O)[C@@H](C)COC(=O)[C@H](Cc2ccccc2)NC(=O)CC=C[C@H]1C,0.771
12,CN(C)c1ccc(C(O)C2C=CC3C(=O)NC(=O)C3N2Nc2ccc(Cl)cc2Cl)cc1 (stereo not given),-0.785
13,COc1ccc([Si](C)(C)[C@H]2[C@H](CCO)O[C@@]3(C(=O)N(Cc4ccccc4)c4ccc(N5C(=O)c6cccc7cccc5c67)cc43)[C@@H]2C)cc1,-0.751
14,CO[C@@H]1COC(=O)CC=C[C@H](C)COC(=O)[C@H](Cc2ccccc2)NC(=O)CC=C[C@H]1C,1.38
15,CCOC(=O)C[C@H]1[C@H](OC(=O)Cc2ccc3c(c2)OCO3)[C@@H](NC(=O)CC(C)C)c2cc(OCCCO)ccc2N1C(=O)c1ccccc1,0.503
16,CO[C@@H]1COC(=O)[C@H](COCc2ccccc2)NC(=O)CC=C[C@@H](C)[C@H](OC)COC(=O)[C@H](COCc2ccccc2)NC(=O)CC=C[C@H]1C,0.622
17,CC/C=C/C(=O)N(C[C@@H]1CCCO1)[C@@H]1CC(C(=O)NCCO)=C[C@H](Oc2c(I)cc(CO)cc2OC)[C@H]1O,-0.273
18,CCC1=C2CN(Cc3ccccc3Br)[C@@H]([C@@H](O)Cc3ccccc3)C2C=CCC1 (stereo not given in full),0.209

row,SMILES,composite z-score
1,CC(=O)NCCCC[C@@H]1NC(=O)[C@@H]2C[C@H](C(=O)NCCCCCNC(=O)CS)[C@H](c3ccc(O)cc3)N2C1=O,0.746
2,C=C(C)[C@@H]1CC=C(C(O)C2C=CC3C(=O)NC(=O)C3N2Nc2ccccn2)CC1 (stereo not given in full),1.92
3,CCCC=C(CCC)[C@@H](NC(=O)c1ccc(C(F)(F)F)cc1)c1ccccc1,-0.764
4,CO[C@@H]1COC(=O)[C@H](C)NC(=O)CC=C[C@@H](C)[C@H](NS(=O)(=O)c2ccc(C)cc2)COC(=O)CC=C[C@@H]1C,0.0544
5,COC(=O)C1=C(C)N(Cc2ccccc2)c2c(C(=O)OC)c(C(=O)OC)c(C(=O)OC)c(=O)n2[C@@H]1c1ccccc1,0.528
6,CO[C@H]1COC(=O)[C@@H](Cc2ccccc2)NC(=O)[C@@H](C)COC(=O)CC=C[C@@H]1C,1.01
7,CC(C)NC(=O)[C@@]1(Cc2ccccc2I)c2ccccc2C(=O)N(C2CCCCC2)[C@H]1c1ccc(CO)cc1,0.148
8,COc1ccc([Si](C)(C)[C@H]2[C@H](CC(=O)N3Cc4ccccc4C[C@H]3CO)O[C@@]3(C(=O)N(Cc4cccc(N5CCOC5=O)c4)c4ccccc43)[C@@H]2C)cc1,1.32
9,O=C1NC(=O)C2C1C=CC(C(O)C=Cc1ccc([N+](=O)[O-])cc1)N2Nc1ccccn1 (stereo not given),1.92
10,CO[C@H]1COC(=O)CC=C[C@H](C)[C@@H](OC)COC(=O)CC=C[C@@H]1C,1.29
11,COc1cc(Cc2cc3c(c(CCc4ccccc4)n2)[Si](C(C)C)(C(C)C)OC3)cc(OC)c1OC,0.263
12,NC(=O)NCC#Cc1ccc2c(c1)[C@]1(C(=O)N2)[C@H](C(N)=O)[C@H]2C(=O)O[C@H](c3ccccc3)[C@H](c3ccccc3)N2[C@@H]1c1ccccc1OCCO,0.66
13,COCCOC(=O)N1C(=O)[C@@]2(c3cc(C#CCNC(N)=O)ccc31)[C@H](C(=O)N1CCCCCCC1)[C@H]1C(=O)O[C@H](c3ccccc3)[C@H](c3ccccc3)N1[C@@H]2c1ccccc1OCCO,0.385
14,C=CCC(OC(C)=O)[C@@H]1[C@@H](N(Cc2ccc(-c3ccccc3)cc2)C(=O)c2ccc(-c3ccccc3)cc2)c2cc(OCCCO)ccc2N1C(=O)Cc1ccc(OC)cc1 (stereo not given in full),0.0338
15,C[C@H]1C2[C@H](Cc3ccccc3)NC(=O)[C@]23C(=O)N[C@H](Cc2ccccc2)C(=O)N[C@@H](Cc2ccccc2)C(=O)NC/C=C\C/C=C/C3[C@@H]2O[C@]12C (stereo not given in full),0.0748
16,CCOC(=O)C1=C[C@@H](c2ccccc2)N(S(=O)(=O)c2ccc(C)cc2)[C@H]1c1ccc(F)cc1,0.47
17,CC(C)[Si](OCCCNS(=O)(=O)c1ccc(Br)cc1)(C(C)C)C(C)C,0.828
